{
  "source": "ChEMBL document CHEMBL3988442",
  "about": "“University of Dundee, Small-Polar-MMV Screening Library” (2021)",
  "note": "About 950 (1.4%) of roughly 69,000 compounds showed an effect of 50% or more. This is one part of a sample in which strong results are shown more often than they occur.",
  "data": [
    {"system": "Mycobacterium tuberculosis", "assay": "Cornell M. t heat shock assay; further: in the data most compounds retested in dose-response had high values", "assay_type": "functional, organism-based", "set-up": "dose or concentration left out as unconfirmed", "units": {"Percent Effect": "%"}, "values": [
      {"smiles": "c1ccc(O[C@H]2COCCN(Cc3c[nH]c4ccccc34)C2)cc1", "Percent Effect": 78.8},
      {"smiles": "Br.O=C(CN(C1=NCCCCC1)c1ccc(Cl)cc1)c1ccccc1", "Percent Effect": 102},
      {"smiles": "Oc1nc(N2CCCC2)nc2c1CCN(Cc1ccsc1)CC2", "Percent Effect": -11.88},
      {"smiles": "NCCc1c(-c2ccccc2)[nH][nH]c1=O.O=C(O)C(=O)O", "Percent Effect": -25.01},
      {"smiles": "O=C1N(Cc2ccc(F)c(F)c2)CCCC12CCN(C1CCCCC1)C2", "note": "(centres undefined)", "Percent Effect": 88.26},
      {"smiles": "Cl.Cl.Clc1cccc(C[C@@H]2NCCC[C@@H]2Nc2cccc(Cl)c2)c1", "Percent Effect": 105.7},
      {"smiles": "COC[C@H]1CC[C@@H]2[C@@H](CCN2Cc2ccccn2)O1.O=C(O)C(F)(F)F.O=C(O)C(F)(F)F", "Percent Effect": -12.12},
      {"smiles": "Cc1nc(C2CCN(C)CC2)cc(N2CCOc3ccc(Cl)cc3C2)n1", "Percent Effect": -13.3},
      {"smiles": "COc1cc(Cl)cc(CN2CCCC(N3CCCC3)C2)c1OC", "note": "(centres undefined)", "Percent Effect": 98.75},
      {"smiles": "c1coc(-c2nc(CNCCn3cccn3)cs2)c1", "Percent Effect": -1.03},
      {"smiles": "Cc1nc(Nc2nnc(C)s2)cc(C2CCCN2)n1.Cl", "note": "(centres undefined)", "Percent Effect": -7.337},
      {"smiles": "O=C(Nc1c(N2CCCC2)cccc1N1CCCC1)c1cnsn1", "Percent Effect": 3.548},
      {"smiles": "Cc1cnc(C(=O)N2Cc3ncn(C)c3C(COCC(C)C)C2)cn1.O=C(O)C(F)(F)F", "note": "(centres undefined)", "Percent Effect": 6.608},
      {"smiles": "CN(C)S(=O)(=O)N1CCN(c2ccnc(N3CCCCC3)n2)CC1", "Percent Effect": -3.243},
      {"smiles": "Cn1nc(C2CCCN(C(=O)CO)C2)cc1O", "note": "(centres undefined)", "Percent Effect": 54.18},
      {"smiles": "Cc1oncc1C(=O)NCc1cc(=O)n2c(n1)CN(CC1CC1)CCC2.O=C(O)C(F)(F)F", "Percent Effect": -32.57},
      {"smiles": "O=C(NCCCN1CCCCC1)c1ccc(-n2ccc3ccccc32)s1", "Percent Effect": 102.3},
      {"smiles": "Cc1cc(NCCCNc2cccnc2)n2nc(C)c(C)c2n1", "Percent Effect": 90.05},
      {"smiles": "Cc1cc(C)c(N(CC(O)CNCc2ccco2)S(C)(=O)=O)c(C)c1.O=C(O)c1ccccc1", "note": "(centres undefined)", "Percent Effect": 18.07},
      {"smiles": "Cc1ccn(-c2ccccc2NCc2ccccn2)n1", "Percent Effect": 31.75},
      {"smiles": "O=C(O)C(F)(F)F.O=C(O)C(F)(F)F.O=c1ccc2c(n1Cc1cccnc1)CCN(Cc1ccoc1)CC2", "Percent Effect": -14.95},
      {"smiles": "COc1c(CNC(c2ccccc2F)c2nccn2C)c(C)nn1C", "note": "(centres undefined)", "Percent Effect": -25.27},
      {"smiles": "Cc1nc(NCc2ccc(C)o2)cc(C2CCNCC2)n1", "Percent Effect": -22.33},
      {"smiles": "O=C(O)C(F)(F)F.O=C([C@H]1C[C@H]2OCC[C@H]2N(C(=O)c2ccncc2)C1)N1CCCC1", "Percent Effect": -34.63},
      {"smiles": "Cc1cc(C(=O)Nc2cc(C3CC3)n[nH]2)c2c(C)nn(C)c2n1", "Percent Effect": 28.31},
      {"smiles": "Fc1cccc(CN2CCC(c3n[nH]c4ncccc34)CC2)c1F", "Percent Effect": -15.12},
      {"smiles": "COc1ncc(C2(O)CCN(Cc3ccc(F)c(F)c3)CC2)c(OC)n1.Cl", "Percent Effect": 2.429},
      {"smiles": "Cc1c[nH]c(CN2CCC3(CCCN(Cc4ccc(F)c(F)c4)C3)C2)n1", "note": "(centres undefined)", "Percent Effect": 58.72},
      {"smiles": "CN(C)C(=O)CO[C@@H]1CC[C@H]2[C@H]1OCCN2c1ncc(F)cn1.O=C(O)C(F)(F)F", "Percent Effect": 7.03},
      {"smiles": "Cc1nc[nH]c1CN(Cc1ccccc1F)C1CC(C)(C)NC(C)(C)C1.O=C(O)CC(O)(CC(=O)O)C(=O)O", "Percent Effect": -2.69},
      {"smiles": "CCOCC1CN(CC2CC2)Cc2nn(CC3CC3)cc21.O=C(O)C(F)(F)F", "note": "(centres undefined)", "Percent Effect": 0.05869},
      {"smiles": "Cc1cc(C(F)(F)F)nc(CNc2cc(C)nc3cc(C)nn23)n1", "Percent Effect": 65.55},
      {"smiles": "O=C(O)C(F)(F)F.O=C(c1cscn1)N1CCC2(CN(Cc3ccoc3)C2)C1", "Percent Effect": -1.882},
      {"smiles": "COc1ccccc1Oc1ncccc1CNC(=O)[C@@H](C)NC(C)=O", "Percent Effect": 11.05},
      {"smiles": "CSCC[C@@H](CO)Nc1ccc(-c2nc(-c3ccccc3F)no2)cn1", "Percent Effect": -33.46},
      {"smiles": "COCCNC(=O)C[C@@H]1COC[C@H]2CN(CC3CCOCC3)C[C@@H]12.O=C(O)C(F)(F)F", "Percent Effect": -14.59},
      {"smiles": "COCC(=O)N1CCCn2c(CN3CCOCC3)nnc2C1.O=C(O)C(F)(F)F", "Percent Effect": -20.35},
      {"smiles": "CCCc1nc(CNCC2CCCN2c2cccnn2)cs1", "note": "(centres undefined)", "Percent Effect": 2.805},
      {"smiles": "Cc1nc(CN(C)C2CCN(Cc3ccno3)C2)no1", "note": "(centres undefined)", "Percent Effect": -9.493},
      {"smiles": "FC(F)(F)c1ccc(-c2noc3c2CN(CC2CCCO2)CC3)cc1", "note": "(centres undefined)", "Percent Effect": 46.47},
      {"smiles": "Cc1cnn(CC2CCCN2Cc2noc(C)n2)c1", "note": "(centres undefined)", "Percent Effect": -1.003},
      {"smiles": "Cc1cc(N2CCN(Cc3ccnn3C)CC2)cc(C2CCCN2)n1.Cl", "note": "(centres undefined)", "Percent Effect": -17.02},
      {"smiles": "CN(Cc1cncnc1)[C@@H]1CN(C(=O)C2CC2)[C@@H]2CCCO[C@H]12.O=C(O)C(F)(F)F", "Percent Effect": 8.478},
      {"smiles": "CCOCc1nn(C)c2c1CN(Cc1cccs1)CC2.O=C(O)C(F)(F)F", "Percent Effect": 29.88},
      {"smiles": "CC1CN(CC(=O)NCCc2ccccc2)CCN1c1nccs1", "note": "(centres undefined)", "Percent Effect": -17},
      {"smiles": "Cc1noc(C)c1CN1CCc2c(CNc3nccs3)n[nH]c2C1.O=C(O)C(F)(F)F", "Percent Effect": 8.041},
      {"smiles": "COc1ccc(OC)c(NC(=O)N2CCCC2c2ccco2)c1", "note": "(centres undefined)", "Percent Effect": 25.75},
      {"smiles": "Cc1cnc(CN(C)C2CCN(Cc3nc4ccccc4n3C)C2)o1", "note": "(centres undefined)", "Percent Effect": 96.91},
      {"smiles": "Cc1cccc(CN2CCc3onc(Cn4cccc4)c3C2)n1.O=C(O)C(F)(F)F", "Percent Effect": 14.85},
      {"smiles": "CC1CCC(N2Cc3nc(N)ncc3C2=O)CC1", "note": "(centres undefined)", "Percent Effect": 7.341},
      {"smiles": "CCN(C)c1ncnc2c1CCN(Cc1ccsc1)CC2.O=C(O)C(F)(F)F.O=C(O)C(F)(F)F", "Percent Effect": -17.94},
      {"smiles": "O=C(c1ccsc1)N1CC[C@H]2C[C@@H](c3nnc(C4CC4)o3)O[C@@H]2C1", "Percent Effect": 26.95},
      {"smiles": "CCc1ncc(C(=O)N2CCCN(C3CCCC3)CC2)cn1", "Percent Effect": -5.155},
      {"smiles": "O=C(O)C(F)(F)F.O=C(O)C(F)(F)F.c1csc(CN2CCC3(CC2)CCN(CC2CC2)CC3)n1", "Percent Effect": -18.7},
      {"smiles": "CCC(CN1CCOCC1)n1cncc1-c1ccc2c(c1)CCCN2C.Cl", "note": "(centres undefined)", "Percent Effect": 16.42},
      {"smiles": "N#CCCN(Cc1ccco1)C(=O)c1ccc(OCC2CC2)cc1", "Percent Effect": 14.1},
      {"smiles": "CC(C)N(C)Cc1cnc2n1CCN(Cc1cccc(F)c1)C2.O=C(O)C(F)(F)F.O=C(O)C(F)(F)F", "Percent Effect": -5.438},
      {"smiles": "NCC(c1ccccc1)N1CCc2sccc2C1", "note": "(centres undefined)", "Percent Effect": 4.411},
      {"smiles": "Cc1noc(C)c1CN1CCO[C@H]2CN(C(=O)C3CCOCC3)C[C@H]21.O=C(O)C(F)(F)F", "Percent Effect": -18.06}
    ]}
  ]
}
